What all share (experiment): yeast three-hybrid, YBZ-1, SC-Leu-His + 0.5 mM 3-AT, 4 days
Conditions in all cases: tags: N-Gal4 AD-HA kept; label: inside an RPR1-promoter hybrid RNA with tandem MS2 sites; ssRNA

One assay concerns the target PUM1 PUF domain R1-TMR (Homo sapiens, UniProt Q14671 828-1176, S863T;R864M;Q867R). The method, boiled down:
(§1)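 The interaction score is the log change in how often each variant appears, from input to selection. Frequencies came from PCR-amplified, Illumina-sequenced repeat regions of Pumilio-1 PUF domain libraries grown in strain YBZ-1 (LexA–MS2 coat fusion, HIS3 reporter) alongside matching RNA elements. Input plates were SC-Leu and selection plates were SC-Leu-His + 0.5 mM 3-AT, each for four days, and the log2 calculation used a pseudocount of 1 where a variant was absent.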

For a further assay, the target named is PUM1 PUF domain R1-GCR (Homo sapiens, UniProt Q14671 828-1176, S863G;R864C;Q867R). The method, boiled down: as §1
Another assay concerns the target PUM1 PUF domain R8-RHI (Homo sapiens, UniProt Q14671 828-1176, N1122R;Y1123H;Q1126I). The gist of the method: as §1
The next assay has as its target PUM1 PUF domain R5-RGP (Homo sapiens, UniProt Q14671 828-1176, C1007R;R1008G;Q1011P). The gist of the method: as §1
The target of another assay is PUM1 PUF domain R5-FKR (Homo sapiens, UniProt Q14671 828-1176, C1007F;R1008K;Q1011R). The method, boiled down: as §1
In the next assay the target is PUM1 PUF domain R5-KND (Homo sapiens, UniProt Q14671 828-1176, C1007K;R1008N;Q1011D). The gist of the method: as §1
The next assay has as its target T1, PUM1 PUF domain R6-VYG (Homo sapiens, UniProt Q14671 828-1176, N1043V;Q1047G).
T1 sequence: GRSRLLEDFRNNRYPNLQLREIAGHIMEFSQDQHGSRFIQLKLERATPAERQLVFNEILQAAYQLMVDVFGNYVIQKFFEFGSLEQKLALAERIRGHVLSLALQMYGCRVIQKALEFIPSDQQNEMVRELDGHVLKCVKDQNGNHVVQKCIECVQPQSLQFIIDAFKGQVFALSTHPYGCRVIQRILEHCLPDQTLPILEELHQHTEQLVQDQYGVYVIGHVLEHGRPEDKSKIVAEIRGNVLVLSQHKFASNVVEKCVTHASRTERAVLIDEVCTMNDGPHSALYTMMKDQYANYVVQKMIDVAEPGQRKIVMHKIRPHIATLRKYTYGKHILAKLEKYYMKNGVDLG
The method, boiled down:
as §1

In a further assay the target is PUM1 PUF domain R7-RSN (Homo sapiens, UniProt Q14671 828-1176, S1079R;N1080S;E1083N). The method, boiled down: as §1
For another assay, the target named is PUM1 PUF domain R3-SME (Homo sapiens, UniProt Q14671 828-1176, C935S;R936M;Q939E). The gist of the method:
as §1

Turning to “GGCUAGAACUAGUGGAUCCCCCGGCGCCCGGCGGCUCGAGCCCGGGUAAGUGUAAAUCGUCUGCAUGCCGCCGGGCGCCAUGCCUGCAGGUCGACUCUAGAAAACAUG”, the binding signal with PUM1 PUF domain R1-TMR was 2.55 log2 enrichment (interaction score); in the assay with PUM1 PUF domain R1-GCR, 2.53 log2 enrichment (interaction score).

As to “GGCUAGAACUAGUGGAUCCCCCGGCGCCCGGCGGCUCGAGCCCGGGUAAGCGUAAAUAGUCUGCAUGCCGCCGGGCGCCAUGCCUGCAGGUCGACUCUAGAAAACAUG”, in the assay with PUM1 PUF domain R8-RHI, the binding signal is 5.37 log2 enrichment (interaction score).

For the sequence “GGCUAGAACUAGUGGAUCCCCCGGCGCCCGGCGGCUCGAGCCCGGGUAAGUGUCAAUAGUCUGCAUGCCGCCGGGCGCCAUGCCUGCAGGUCGACUCUAGAAAACAUG”, the binding signal was 2.99 log2 enrichment (interaction score) with PUM1 PUF domain R5-RGP, 3.62 log2 enrichment (interaction score) with PUM1 PUF domain R5-FKR and 3.62 log2 enrichment (interaction score) with PUM1 PUF domain R5-KND.

As to “GGCUAGAACUAGUGGAUCCCCCGGCGCCCGGCGGCUCGAGCCCGGGUAAGUGAAAAUAGUCUGCAUGCCGCCGGGCGCCAUGCCUGCAGGUCGACUCUAGAAAACAUG”, the binding signal with PUM1 PUF domain R6-VYG is 5.61 log2 enrichment (interaction score).

Regarding “GGCUAGAACUAGUGGAUCCCCCGGCGCCCGGCGGCUCGAGCCCGGGUAAGUGUAAAUAGUCUGCAUGCCGCCGGGCGCCAUGCCUGCAGGUCGACUCUAGAAAACAUG”, the binding signal in the assay with PUM1 PUF domain R6-VYG was 1.61 log2 enrichment (interaction score).

On to “GGCUAGAACUAGUGGAUCCCCCGGCGCCCGGCGGCUCGAGCCCGGGUAAGUGUAAAUUGUCUGCAUGCCGCCGGGCGCCAUGCCUGCAGGUCGACUCUAGAAAACAUG”, for which the binding signal in the assay with PUM1 PUF domain R1-GCR is 1.58 log2 enrichment (interaction score).

Take “GGCUAGAACUAGUGGAUCCCCCGGCGCCCGGCGGCUCGAGCCCGGGUAAGUGUUAAUAGUCUGCAUGCCGCCGGGCGCCAUGCCUGCAGGUCGACUCUAGAAAACAUG”: the binding signal with PUM1 PUF domain R5-FKR was 2.17 log2 enrichment (interaction score).

As to “GGCUAGAACUAGUGGAUCCCCCGGCGCCCGGCGGCUCGAGCCCGGGUAAGUCUAAAUAGUCUGCAUGCCGCCGGGCGCCAUGCCUGCAGGUCGACUCUAGAAAACAUG”, the binding signal with PUM1 PUF domain R7-RSN was 1.34 log2 enrichment (interaction score).

On to “GGCUAGAACUAGUGGAUCCCCCGGCGCCCGGCGGCUCGAGCCCGGGUAAGUUUAAAUAGUCUGCAUGCCGCCGGGCGCCAUGCCUGCAGGUCGACUCUAGAAAACAUG”, for which, in the assay with PUM1 PUF domain R7-RSN, the binding signal was 3.1 log2 enrichment (interaction score).

In the case of “GGCUAGAACUAGUGGAUCCCCCGGCGCCCGGCGGCUCGAGCCCGGGUAAGUGUAAGUAGUCUGCAUGCCGCCGGGCGCCAUGCCUGCAGGUCGACUCUAGAAAACAUG”, in the assay with PUM1 PUF domain R3-SME, the binding signal was 3.43 log2 enrichment (interaction score).
